# Experimental data as given in paper PMC7862700, “An all-to-all approach to the identification of sequence-specific readers for epigenetic DNA modifications on cytosine”.
# How the values were obtained:
# Test in all cases: DAPPL (digital affinity profiling via proximity ligation, sequencing); 10 mM Tris-HCl pH 7.5, 50 mM NaCl, 1 mM DTT, 4% glycerol, room temperature, 30 min; GST-TFs on glutathione beads, 16-mer random dsDNA library, 0.1% formaldehyde crosslink after washing; high values mean tight binding
# Details in all cases: protein: recombinant; tags: N-terminal GST; dsDNA, one strand shown
# FLI1 = target: T1, FLI1 (Homo sapiens, UniProt Q01543 1-452)
# T1 sequence: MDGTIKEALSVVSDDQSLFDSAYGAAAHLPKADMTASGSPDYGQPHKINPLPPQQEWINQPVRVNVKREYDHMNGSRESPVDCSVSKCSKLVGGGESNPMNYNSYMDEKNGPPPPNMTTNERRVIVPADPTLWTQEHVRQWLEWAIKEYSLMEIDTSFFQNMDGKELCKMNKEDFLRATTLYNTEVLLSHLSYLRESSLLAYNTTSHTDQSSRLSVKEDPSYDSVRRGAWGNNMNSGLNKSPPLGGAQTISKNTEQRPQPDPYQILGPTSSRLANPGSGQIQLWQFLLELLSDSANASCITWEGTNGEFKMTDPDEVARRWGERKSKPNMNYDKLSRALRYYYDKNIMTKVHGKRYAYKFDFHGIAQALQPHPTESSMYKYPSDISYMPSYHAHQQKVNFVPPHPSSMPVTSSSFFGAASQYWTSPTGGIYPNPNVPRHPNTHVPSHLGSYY
# Method in brief: (§1)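 Yeast served to express human transcription factors as GST fusions, which were then captured on glutathione beads and labelled with DNA barcodes. Pooled with a tag-only sample, they were incubated with 200 nmole of a 16-mer random double-stranded DNA library for 30 min at room temperature in Tris/NaCl/DTT/glycerol buffer, washed, crosslinked with 0.1% formaldehyde, ligated by proximity, amplified by PCR and sequenced. Dividing each hexamer's read frequency for a factor by its frequency for the tag-only sample gives the binding signal.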
# EHF = target: T2, EHF (Homo sapiens, UniProt Q9NZC4 1-300)
# T2 sequence: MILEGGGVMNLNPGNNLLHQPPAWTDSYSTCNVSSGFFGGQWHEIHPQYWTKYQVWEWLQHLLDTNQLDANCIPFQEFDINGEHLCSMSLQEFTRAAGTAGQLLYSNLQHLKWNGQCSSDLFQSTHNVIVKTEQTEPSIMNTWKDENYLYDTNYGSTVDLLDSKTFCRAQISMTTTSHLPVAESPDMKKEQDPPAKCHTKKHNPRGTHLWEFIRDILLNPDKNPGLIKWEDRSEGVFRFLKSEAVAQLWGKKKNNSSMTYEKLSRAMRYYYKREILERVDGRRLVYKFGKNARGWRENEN
# Method in brief: as §1
# SPIC = target: T3, SPIC (Homo sapiens, UniProt Q8N5J4 1-248)
# T3 sequence: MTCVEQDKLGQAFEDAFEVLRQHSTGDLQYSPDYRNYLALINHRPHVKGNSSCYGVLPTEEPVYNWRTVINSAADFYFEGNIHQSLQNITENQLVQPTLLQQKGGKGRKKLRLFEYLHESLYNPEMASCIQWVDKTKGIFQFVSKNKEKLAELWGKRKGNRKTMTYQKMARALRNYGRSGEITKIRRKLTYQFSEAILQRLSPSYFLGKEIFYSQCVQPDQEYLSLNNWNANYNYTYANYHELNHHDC
# Method in brief: as §1
# ELF4 = ELF4 (Homo sapiens, UniProt Q99607 1-663)
# Sequence of ELF4 (Q99607 whole entry): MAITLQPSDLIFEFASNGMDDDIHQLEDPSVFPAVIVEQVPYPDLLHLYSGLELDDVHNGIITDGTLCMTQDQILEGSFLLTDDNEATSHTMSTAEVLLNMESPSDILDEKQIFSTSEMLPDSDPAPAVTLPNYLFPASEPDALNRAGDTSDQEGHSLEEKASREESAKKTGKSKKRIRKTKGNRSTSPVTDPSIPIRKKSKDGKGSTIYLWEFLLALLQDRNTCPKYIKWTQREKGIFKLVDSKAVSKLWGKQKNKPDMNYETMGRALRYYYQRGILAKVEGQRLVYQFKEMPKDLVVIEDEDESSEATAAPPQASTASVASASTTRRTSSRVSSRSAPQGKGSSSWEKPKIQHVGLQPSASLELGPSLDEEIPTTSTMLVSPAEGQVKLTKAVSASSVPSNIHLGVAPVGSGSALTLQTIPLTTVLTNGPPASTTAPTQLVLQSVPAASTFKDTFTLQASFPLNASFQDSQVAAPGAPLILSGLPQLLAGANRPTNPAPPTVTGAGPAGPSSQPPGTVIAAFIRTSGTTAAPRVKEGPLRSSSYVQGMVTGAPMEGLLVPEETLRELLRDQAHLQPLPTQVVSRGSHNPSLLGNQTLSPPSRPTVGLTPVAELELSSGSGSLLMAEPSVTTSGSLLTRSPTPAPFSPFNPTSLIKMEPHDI
# Method in brief: as §1
# ELK4 = target: T4, ELK4 (Homo sapiens, UniProt P28324-2 1-405)
# T4 sequence: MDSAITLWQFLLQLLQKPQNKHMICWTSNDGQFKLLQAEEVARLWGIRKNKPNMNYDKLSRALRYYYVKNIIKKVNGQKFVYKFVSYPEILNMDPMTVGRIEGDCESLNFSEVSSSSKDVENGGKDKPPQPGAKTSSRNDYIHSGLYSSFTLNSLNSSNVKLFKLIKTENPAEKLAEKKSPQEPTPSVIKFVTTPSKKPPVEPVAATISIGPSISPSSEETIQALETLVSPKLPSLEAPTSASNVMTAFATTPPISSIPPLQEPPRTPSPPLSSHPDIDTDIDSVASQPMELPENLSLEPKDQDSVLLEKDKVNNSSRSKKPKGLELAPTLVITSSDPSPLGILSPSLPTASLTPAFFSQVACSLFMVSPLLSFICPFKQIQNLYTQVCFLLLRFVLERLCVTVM
# Method in brief: as §1
# ELF3 = target: T5, ELF3 (Homo sapiens, UniProt P78545 1-371)
# T5 sequence: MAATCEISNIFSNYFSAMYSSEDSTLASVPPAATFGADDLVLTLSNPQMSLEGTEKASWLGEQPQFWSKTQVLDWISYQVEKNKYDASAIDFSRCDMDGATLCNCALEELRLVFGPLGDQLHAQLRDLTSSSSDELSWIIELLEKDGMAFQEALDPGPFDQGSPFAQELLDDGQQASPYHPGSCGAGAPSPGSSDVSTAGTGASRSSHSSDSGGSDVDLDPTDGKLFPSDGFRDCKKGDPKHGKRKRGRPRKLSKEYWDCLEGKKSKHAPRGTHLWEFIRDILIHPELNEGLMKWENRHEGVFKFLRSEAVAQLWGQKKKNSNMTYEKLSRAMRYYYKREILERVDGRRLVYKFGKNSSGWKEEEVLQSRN
# Method in brief: as §1
# ETV1 = ETV1 (Homo sapiens, UniProt P50549 1-477)
# Sequence of ETV1 (P50549 whole entry): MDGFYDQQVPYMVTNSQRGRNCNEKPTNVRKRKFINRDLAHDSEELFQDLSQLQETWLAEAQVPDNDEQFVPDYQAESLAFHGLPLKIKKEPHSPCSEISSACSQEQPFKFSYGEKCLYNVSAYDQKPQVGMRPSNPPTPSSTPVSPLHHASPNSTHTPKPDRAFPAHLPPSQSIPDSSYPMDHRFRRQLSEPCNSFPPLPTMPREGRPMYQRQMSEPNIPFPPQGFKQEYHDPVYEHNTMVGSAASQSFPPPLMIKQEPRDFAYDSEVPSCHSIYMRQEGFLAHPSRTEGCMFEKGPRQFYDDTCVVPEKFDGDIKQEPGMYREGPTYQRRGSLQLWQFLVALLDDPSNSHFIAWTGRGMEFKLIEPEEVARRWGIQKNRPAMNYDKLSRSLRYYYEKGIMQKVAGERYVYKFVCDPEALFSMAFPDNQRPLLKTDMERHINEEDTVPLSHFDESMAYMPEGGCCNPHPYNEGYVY
# Method in brief: as §1
# ERF = target: T6, ERF (Homo sapiens, UniProt P50548 1-548)
# T6 sequence: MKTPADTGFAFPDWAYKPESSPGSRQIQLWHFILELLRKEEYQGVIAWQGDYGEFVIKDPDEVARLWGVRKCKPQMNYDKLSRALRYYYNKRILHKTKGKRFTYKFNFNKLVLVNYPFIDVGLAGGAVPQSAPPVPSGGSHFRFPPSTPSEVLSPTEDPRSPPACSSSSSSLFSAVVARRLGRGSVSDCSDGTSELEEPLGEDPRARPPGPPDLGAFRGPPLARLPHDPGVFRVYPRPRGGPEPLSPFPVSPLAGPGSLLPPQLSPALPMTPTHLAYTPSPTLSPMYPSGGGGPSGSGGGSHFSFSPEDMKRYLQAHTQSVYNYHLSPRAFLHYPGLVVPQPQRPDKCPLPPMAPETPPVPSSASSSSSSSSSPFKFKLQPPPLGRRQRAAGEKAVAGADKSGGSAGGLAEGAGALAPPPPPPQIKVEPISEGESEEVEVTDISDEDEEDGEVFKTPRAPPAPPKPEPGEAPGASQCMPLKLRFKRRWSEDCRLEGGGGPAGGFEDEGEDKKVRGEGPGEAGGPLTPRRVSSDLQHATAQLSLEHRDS
# Method in brief: as §1
# ETV3L = target: T7, ETV3L (Homo sapiens, UniProt Q6ZN32 1-361)
# T7 sequence: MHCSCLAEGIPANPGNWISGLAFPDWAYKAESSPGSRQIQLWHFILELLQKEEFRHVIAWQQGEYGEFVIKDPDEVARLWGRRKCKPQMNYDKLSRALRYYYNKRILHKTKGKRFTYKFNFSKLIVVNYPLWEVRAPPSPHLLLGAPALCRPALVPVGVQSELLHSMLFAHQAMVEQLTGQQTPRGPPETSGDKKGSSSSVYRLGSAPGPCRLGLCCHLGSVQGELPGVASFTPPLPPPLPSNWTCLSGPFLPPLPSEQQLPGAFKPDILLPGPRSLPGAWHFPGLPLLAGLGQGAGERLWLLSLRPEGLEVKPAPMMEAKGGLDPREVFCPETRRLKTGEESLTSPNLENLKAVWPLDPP
# Method in brief: as §1
# ETV3 = target: T8, ETV3 (Homo sapiens, UniProt P41162-2 1-143)
# T8 sequence: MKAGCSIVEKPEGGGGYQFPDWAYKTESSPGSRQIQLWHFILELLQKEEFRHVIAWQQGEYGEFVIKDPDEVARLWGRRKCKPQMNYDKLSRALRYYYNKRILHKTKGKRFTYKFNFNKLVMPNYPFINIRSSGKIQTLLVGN
# Method in brief: as §1
# ETV6 = ETV6 (Homo sapiens, UniProt P41212 1-452)
# Sequence of ETV6 (P41212 whole entry): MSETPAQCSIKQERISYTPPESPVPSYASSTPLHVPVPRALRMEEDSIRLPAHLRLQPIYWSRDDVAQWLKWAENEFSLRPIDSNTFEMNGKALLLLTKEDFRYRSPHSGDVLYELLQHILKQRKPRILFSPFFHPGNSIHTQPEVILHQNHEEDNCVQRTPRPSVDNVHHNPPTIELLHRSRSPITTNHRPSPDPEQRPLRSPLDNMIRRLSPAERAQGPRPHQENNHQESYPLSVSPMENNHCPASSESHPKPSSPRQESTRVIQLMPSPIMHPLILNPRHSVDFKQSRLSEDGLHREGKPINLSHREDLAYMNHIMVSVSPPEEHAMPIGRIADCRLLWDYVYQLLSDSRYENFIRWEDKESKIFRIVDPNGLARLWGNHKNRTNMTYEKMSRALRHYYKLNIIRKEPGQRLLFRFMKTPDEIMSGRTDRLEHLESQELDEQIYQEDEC
# Method in brief: as §1
sequence,measurement,setting,value
GCTAGG,binding signal,FLI1,"1.01 fold enrichment (6-mer frequency, TF over GST control)"
same,binding signal,EHF,"1.12 fold enrichment (6-mer frequency, TF over GST control)"
same,binding signal,SPIC,"1.03 fold enrichment (6-mer frequency, TF over GST control)"
same,binding signal,ELF4,"1.06 fold enrichment (6-mer frequency, TF over GST control)"
same,binding signal,ELK4,"1.08 fold enrichment (6-mer frequency, TF over GST control)"
same,binding signal,ELF3,"1.14 fold enrichment (6-mer frequency, TF over GST control)"
same,binding signal,ETV1,"1 fold enrichment (6-mer frequency, TF over GST control)"
same,binding signal,ERF,"1.01 fold enrichment (6-mer frequency, TF over GST control)"
same,binding signal,ETV3L,"1.06 fold enrichment (6-mer frequency, TF over GST control)"
same,binding signal,ETV3,"1.03 fold enrichment (6-mer frequency, TF over GST control)"
same,binding signal,ETV6,"1.07 fold enrichment (6-mer frequency, TF over GST control)"
